Measured values taken from PubChem BioAssay AID1650 (Southern Research Specialized Biocontainment Screening …, 2009).
Potency and affinity values are given separately. Active and inactive are the calls of the source. Where a call stands in place of a potency, no number is given. No rule for the calls is given here.

test: host cell cytotoxicity of antiviral hits, dose response, cytotoxicity control for West Nile virus antiviral project, secondary assay (AID 1650); settings: Mammalian host cell viability, cytotoxicity counter-screen; series mostly up to 10 µM

| Compound | outcome |
| --- | --- |
| CCCN1CCN(C(=S)Nc2ccc3nc(N4CCN(CC)CC4)cc(C)c3c2)CC1 | inactive |
| COc1ccc(CN2[C@@H](CC(C)=O)c3ccc(/C=C/C(C)=O)cc3S2(=O)=O)cc1 | inactive |
| CCCCOC(=O)Cn1c2ccc(OC)cc2c2nc3ccccc3nc21 | inactive |
| Cc1onc(-c2ccccc2Cl)c1C(=O)O/N=C(\N)c1ccc([N+](=O)[O-])o1 | inactive |
| COc1ccc([C@@H]2[C@@H]3C(=O)N(C(C)(C)C)C(=O)[C@@H]3[C@]3(Cc4ccccc4)C(=O)N(c4ccc(Br)cc4)C(=O)N23)cc1 | inactive |
| O=C(CCN1C(=O)/C(=C/c2ccccc2Cl)SC1=S)NCCc1ccc(O)cc1 | inactive |
| CCOC(=O)C(CC)(CC)C(=O)/C=C/c1cccc(Br)c1 | inactive |
| CCN(CC)CCNC(=O)C1CCN(S(=O)(=O)c2c(C)noc2/C=C/c2ccccc2F)CC1 | inactive |
| O=C(CN1C(=O)/C(=C\c2cccc(Cl)c2)Sc2ccccc21)NCCCN1CCOCC1 | inactive |
| CC(C)(C)c1ccc(-c2nnc(SCC(=O)Nc3sc4c(c3C#N)CCCC4)o2)cc1 | inactive |
| CCOc1ccc2nc(N3CCCC(C(=O)NCCCN4CC(C)CC(C)C4)C3)sc2c1 (stereo not given) | inactive |
| Cc1cc(N2CCN(C)CC2)nc2ccc(NC(=S)NCc3cccs3)cc12 | inactive |
| Cc1cncn1CCc1nc2c3ccccc3nc(SCC(=O)Nc3cccc(Cl)c3)n2n1 | inactive |
| CCc1ccc2nc(N(CCCN(C)C)C(=O)c3ccc(S(=O)(=O)N4CCCc5ccccc54)cc3)sc2c1 | inactive |
| CCCCN(CC)CCNC(=S)Nc1ccc2nc(N3CCN(C)CC3)cc(C)c2c1 | inactive |
| CCCC12CN3CC(C)(CN(C1)C3c1ccc(OC(C)C)cc1)C2=O (stereo not given) | inactive |
| CCCCCCn1c(SCC(=O)Nc2cc(C)on2)nc2ccccc2c1=O | inactive |
| CCOC(=O)c1c2c(n(C)c1COC)C(=O)C(=O)c1ccc(Br)cc1-2 | inactive |
| Cc1ccc(-c2cc(C(=O)N(C)Cc3cnn(C)c3C)c3cc(Br)ccc3n2)cc1 | inactive |
| O=C(c1cccc(S(=O)(=O)N2CCOCC2)c1)N1CCOCC1 | inactive |

| Compound | outcome |
| --- | --- |
| O=C(CCCN1C(=O)/C(=C\c2ccccc2)SC1=S)Nc1ccc(O)cc1 | inactive |
| CN(C)c1nc(=Nc2cccc(Cl)c2)ss1 | inactive |
| Nc1nonc1-n1nnc(C(=O)N/N=C/c2ccc(OCc3ccccc3)cc2)c1CNc1ccccc1 | inactive |
| CCOc1ccc2nc(N3CCCC(C(=O)NCCCN4CCCCC4)C3)sc2c1 (stereo not given) | inactive |
| O=S(=O)(/C=C/c1ccccc1)Oc1ccccc1 | inactive |
| Cc1ccc(-c2cc(C(=O)NCCCN3CCCC3)c3ccccc3n2)cc1C | inactive |
| CSc1cccc(NC(=S)N(CCCN2CCCC2)Cc2cccn2Cc2ccc(Cl)cc2)c1 | inactive |
| COc1cc(NC(=O)c2cc([N+](=O)[O-])ccc2Br)ccc1NC(=O)c1ccco1 | inactive |
| CC(C)c1ccc(-c2cc(C(=O)NN3CCN(C)CC3)c3ccccc3n2)cc1 | inactive |
| Cc1ccc(NC(=S)N(CCCN2CCCC2)Cc2cccn2Cc2ccc(Cl)cc2)cc1C | inactive |
| COc1ccc(NC(=O)CSc2nc3c(sc4ccccc43)c(=O)n2CCCN2CCCC2)cc1 | inactive |
| CCN(CC)CCCNC(=O)c1[nH]c2ccccc2c1Sc1ccc(Cl)cc1 | inactive |
| COc1ccc(OCC(O)Cn2c(=N)n(Cc3ccccc3)c3ccccc32)cc1 (stereo not given) | inactive |
| COc1cc(-c2cc3nc(C)c(C)c(=O)n3[nH]2)cc(OC)c1OC | inactive |
| Cc1ccc(-c2nc3ccccc3n3nnnc23)cc1 | inactive |
| Cc1cc(C)c(NC(=O)Cn2nnc(C(=O)Nc3ccc(F)cc3F)c2N)c(C)c1 | inactive |
| CCN(CC)S(=O)(=O)c1ccc2c(c1)c(=O)c(C(=O)NCCc1ccc(OC)c(OC)c1)cn2C | inactive |
| COc1cc(C2c3c(oc4cc(C)c(C)cc4c3=O)C(=O)N2c2cc(C)ccn2)ccc1O (stereo not given) | inactive |
| CC(C)N1CCc2c(sc(NC(=O)c3ccc(C(=O)c4ccccc4)cc3)c2C(N)=O)C1 | inactive |
| COc1cc2c(OC(C)=O)c3c(c(-c4ccc5c(c4)OCO5)c2cc1OC)C(=O)OC3 | inactive |
